Results on 32 compounds are retold here after PubChem BioAssay (NCATS).

Inconclusive results are not listed. A number with no mark means an inactive call. Calls come from the whole dose curve; as a rule, active = well fitted inhibition curve with a large enough effect; inconclusive = small, poorly fitted or top-dose-only effect; inactive = flat fitted curve, though single readings scatter. Where a SMILES comes first, the peptide text is derived from it.
% is set by controls: 0 for no effect and ±100 for the full control effect.

Calcium and integrin-binding protein 1 (Homo sapiens), sequence (Q99828 whole entry, looked up): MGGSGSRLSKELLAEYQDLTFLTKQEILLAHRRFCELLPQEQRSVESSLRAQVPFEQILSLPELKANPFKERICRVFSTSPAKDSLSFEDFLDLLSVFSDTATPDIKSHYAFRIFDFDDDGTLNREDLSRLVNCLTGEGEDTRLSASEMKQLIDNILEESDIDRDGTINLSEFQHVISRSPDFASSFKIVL

In this assay the target is Calcium and integrin-binding protein 1 (Homo sapiens) (UniProt Q99828). The assay is described as follows: Primary qHTS for Identification of Calcium Integrin Binding Protein 1 (CIB1) Competitor (AID 1508620).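 Note: GST tagged CIB1 binding a fluorescein labelled alphaIIb integrin peptide tracer; top concentration of the series differs between compounds.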 The settings on record: CIB1-GST / FITC-alphaIIb peptide fluorescence polarization; series mostly up to 57.7 µM; activity change, negative = inhibition: at the top concentration. Put shortly:
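CIB1-GST (1 uM final) and compound incubated 15 min at room temperature before adding FITC-alphaIIb peptide tracer (100 nM final). Competition for binding read by fluorescence polarization (ex 480, em 540) after another 15 min at room temperature.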
A general note: Quantitative high-throughput screening tests each substance at several concentrations.
Turning to `C/C=C(\C)C(=O)OC[C@H]1O[C@@H](O[C@H]2[C@@H](O[C@H]3O[C@H](COC(=O)/C(C)=C/C)[C@@H](O)[C@H](O)[C@H]3O[C@@H]3O[C@H](CO)[C@@H](O)[C@H](OC(=O)/C(C)=C/C)[C@H]3O)O[C@H](COC(=O)/C(C)=C/C)[C@@H](O)[C@@H]2O)[C@H](O)[C@@H](O)[C@@H]1O`, the “activity change, negative = inhibition” value is -3.96% [at 30.2 µM].

On to `CC(CC12CCCN1C(=O)C1CCCN1C2=O)OC(N)=O` (configuration not stated), for which the “activity change, negative = inhibition” value was -2.15%. The value for `CC1=CC2=C(C)C(=O)C(C)(O)C(O)C2CO1` (configuration not stated) was -8.18% [at 114 µM]; that for `COc1cc(CO)ccc1O[C@@H]1O[C@H](CO)[C@@H](O)[C@H](O)[C@H]1O` was 0.204%. The value for `COC1OC(O)C2(CCC3(O2)C(C)CC2OC(=O)C4(C)CCCC3(C)C24)C1O` (configuration not stated) was -1.83%; that for `COc1cc(C)c(C(=O)NC2C(C)OC(OC3CCC(C)C4C3C=C(C)C3/C(C)=C\CC/C(C)=C/C5(C)C=C(C(=O)O)C(C)CC56OC(=O)/C(=C(\O)C34C)C6=O)C(O)C2(C)O)c(O)c1` (configuration not stated) was 11.8% [at 30.2 µM]; that for `CC/C=C\CC1C(CC(=O)O)CCC1OC1OC(CO)C(O)C(O)C1O` (configuration not stated) was -0.41%.

Regarding `C/C(=C\CCC(C)(C)O)CCO[C@@H]1O[C@H](CO[C@@H]2O[C@@H](C)[C@H](O)[C@@H](O)[C@H]2O)[C@@H](O)[C@H](O)[C@H]1O`, the “activity change, negative = inhibition” value is 2.94%. The value for `CC(C)(O)C(O)C(=O)OCc1ccc(O[C@@H]2O[C@H](CO)[C@@H](O)[C@H](O)[C@H]2O)cc1` (some centres not stated) was 3.26%; that for `O=C1NC(=O)/C(=C/c2cccc(C(F)(F)F)c2)S1` was 38.3% [at 114 µM]. In the case of `Cn1nccc1-c1ccccc1Oc1ccc(S(=O)(=O)Nc2nccs2)cc1C#N`, the “activity change, negative = inhibition” value was 0.289% [at 114 µM].

Consider `CC1=CCC[C@@H]2[C@](CCc3ccoc3)(C(=O)O)[C@H](C)CC[C@@]12C`, for which the “activity change, negative = inhibition” value is 0.456%. For the compound `COC(=O)C1=CO[C@@H](O[C@@H]2O[C@H](CO)[C@@H](O)[C@H](O)[C@H]2O)[C@@H]2C(CO)=CC[C@H]12`, the “activity change, negative = inhibition” value is 1.66%. For `CC(CC(C)O[C@@H]1O[C@H](CO)[C@@H](O)[C@H](O)[C@H]1O)OC(=O)/C=C/c1ccc(O)cc1` (some centres not stated) the value was 3.09%. For `CC(=O)OC1C(O)/C(C)=C\C2C(OC(=O)c3ccccc3)C(C)CC2(OC(C)=O)C(OC(C)=O)C(C)/C=C/C(C)(C)C1OC(C)=O` (configuration not stated) the value was -0.416% [at 30.2 µM]. The value for `CC1=C(CO)C2(C)CCCC(C)(C)C2C(O)C1O` (configuration not stated) was 2.95% [at 114 µM].

Regarding `CC(C)C[C@H](NC(=O)[C@@H]1O[C@H]1C(=O)O)C(=O)NCCCCN=C(N)N`, the “activity change, negative = inhibition” value was -4.69% [at 114 µM]. For `COC(=O)C1=CO[C@@H](O[C@@H]2O[C@H](CO)[C@@H](O)[C@H](O)[C@H]2O)[C@@H]2[C@@H](CO)[C@@H](O)C(O)[C@H]12` (some centres not stated) the value was -2.75%; for `CC12CC34CC(O)C5C(CO)(CO)CC(=O)CC5(C)C3CC1C2C4` (configuration not stated), 0.975%. For `C=C1CCC2(C(=O)OC3OC(CO)C(O)C(O)C3O)CCC3(C)C(=CCC4C5(C)CCC(OC6OC(CO)C(OC7OC(C)C(O)C(O)C7O)C(OC7OCC(O)C(O)C7O)C6O)C(C)(C)C5CCC43C)C2C1` (configuration not stated), the “activity change, negative = inhibition” value is -10.2% [at 30.2 µM]. As for `COC(=O)[C@]1(Cc2ccc(O)c(CC=C(C)C)c2)OC(=O)C(O)=C1c1ccc(O)cc1`, the “activity change, negative = inhibition” value was -1.56%. The value for `O=C(O)c1cc(O[C@@H]2O[C@H](CO)[C@@H](O)[C@H](O)[C@H]2O)ccc1O` was -5.36%; that for `C=CC(C)(O)CC/C=C(\C)C1CC=C(C)C(=O)O1` (configuration not stated) was -0.496% [at 114 µM]; that for `C[C@@H]1O[C@@H](O[C@H]2[C@H](O[C@H]3[C@H](O[C@H]4CC[C@@]5(C)C(CC[C@]6(C)C5CC=C5[C@@H]7CC(C)(C)C[C@@H](O)[C@]7(C)CC[C@]56C)C4(C)C)O[C@H](C(=O)O)[C@@H](O)[C@@H]3O)O[C@H](C(=O)O)[C@H](O)[C@@H]2O)[C@H](O)[C@H](O)[C@H]1O` (some centres not stated) was 4.67% [at 30.2 µM]. The value for `COC(=O)CCC1(C)C(C(C)(C)O)C(O)CC2(C)Oc3c(C)c4c(c(OC)c3CC21)C(=O)OC4` (configuration not stated) was 3.04%; that for `Cc1occc(=O)c1O[C@@H]1O[C@H](COC(=O)CC(C)(O)CC(=O)O)[C@@H](O)[C@H](O)[C@H]1O` (some centres not stated) was 4.09%; that for `C=CCc1ccc(O[C@@H]2O[C@H](CO)[C@@H](O)[C@H](O)[C@H]2O)c(O[C@@H]2O[C@H](CO)[C@@H](O)[C@H](O)[C@H]2O)c1` was 3.97%. The value for `CC(=O)OCC1OC(O[C@H]2CC[C@@]3(C)C(CC[C@]4(C)C3CC=C3[C@@H]5CC(C)(C)CC[C@]5(C(=O)O)CC[C@]34C)[C@]2(C)CO)C(O)C(O)C1OC1OC(C)C(O)C(OC2OCC(O)C(O)C2O)C1O` (some centres not stated) was -4.5% [at 30.2 µM]; that for `CSCC[C@H](NC(=O)[C@H](CO)NC(=O)[C@H](CCC(=O)O)NC(C)=O)C(=O)N[C@H](C=O)CC(=O)O` (Ac-ESMD-aldehyde) was -1.27% [at 30.2 µM]; that for `CC(=O)O[C@H]1[C@H](O[C@H]2CC[C@]34C[C@]35CC[C@]3(C)[C@@H]([C@@]6(C)CC[C@@H](C(C)(C)O)O6)[C@@H](O)C[C@@]3(C)[C@@H]5C[C@H](O[C@@H]3O[C@H](CO)[C@@H](O)[C@H](O)[C@H]3O)[C@H]4C2(C)C)OC[C@@H](OC(C)=O)[C@@H]1O` was -4.56% [at 114 µM]. For `CC1=C2C(=O)C=C(CO)C2C2OC(=O)C(CS(=O)(=O)O)C2C(OC(=O)Cc2ccc(O)cc2)C1` (configuration not stated), the “activity change, negative = inhibition” value was -13.1%.

Consider `C/C=C(\C)C(=O)OC[C@H]1O[C@@H](O[C@H]2[C@@H](O[C@H]3O[C@H](COC(=O)/C(C)=C/C)[C@@H](O)[C@H](O)[C@H]3O[C@@H]3O[C@H](COC(=O)/C(C)=C/C)[C@@H](O)[C@H](OC(=O)/C(C)=C/C)[C@H]3O)O[C@H](COC(=O)/C(C)=C/C)[C@@H](O)[C@@H]2O)[C@H](O)[C@@H](O)[C@@H]1O`, for which the “activity change, negative = inhibition” value was -2.53% [at 30.2 µM].
